Assay results taken from PubChem BioAssay (NCATS).

Tests used:
[1] = qHTS profiling of the MIPE4 collection as inhibitors of Plasmodium falciparum (3D7) proliferation (AID 743344);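 note: scaled between DMSO vehicle wells and 0.29 µM artemisinin as full inhibition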; details: P. falciparum 3D7 in erythrocytes, SYBR Green DNA fluorescence, 72 h; at 28.5 µM unless noted
Method in brief: (§1)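 Parasite DNA was quantified by SYBR Green I fluorescence (ex 485, em 535 nm) after overnight lysis in saponin/Triton buffer at room temperature. Cultures at 0.3% parasitemia and 2.5% hematocrit were first exposed to compound for 72 h at 37 C; signals were normalised to artemisinin (0.29 uM) and vehicle wells.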

[2] = qHTS profiling of the MIPE4 collection as inhibitors of Plasmodium falciparum (DD2) proliferation (AID 743345); details: P. falciparum Dd2 in erythrocytes, SYBR Green DNA, 72 h; at 28.5 µM unless noted
Method in brief: as §1

SMILES | parasite growth, % of DMSO control [1] | parasite growth remaining, % of DMSO control (lower = more inhibition) [2]
CC[C@@H]1C=C(C)C[C@H](C)C[C@H](OC)[C@H]2O[C@@](O)(C(=O)C(=O)N3CCCC[C@@H]3C(=O)O[C@H](C(C)=C[C@@H]3CC[C@H](Cl)[C@H](OC)C3)[C@H](C)[C@@H](O)CC1=O)[C@H](C)C[C@H]2OC | 27.5% | 6.74%
C[C@H](NC(=O)c1sccc1OCc1ccc(Cl)cc1)c1ccccc1 | 13.9% | 14.8%
O=C1c2c(O)cc(O)cc2O[C@H](c2cc(O)c(O)c(O)c2)[C@H]1O | 85.4% | 85.1%
CCN(CC)CCOc1ccc(C(=C(Cl)c2ccccc2)c2ccccc2)cc1 | 5.06% | 9.72%
CC(C)(C)OC(=O)N[C@H]1CCCCCC=C[C@@H]2C[C@@]2(C(=O)NS(=O)(=O)C2CC2)NC(=O)[C@@H]2C[C@@H](OC(=O)N3Cc4cccc(F)c4C3)CN2C1=O | 11.7% | 40.6%
O=C(CCc1ccc(O)cc1)c1c(O)cc(O)cc1O[C@@H]1O[C@H](CO)[C@H](O)[C@H](O)[C@H]1O | 272% | 79.6%
CC(C)n1cnc2c(NCCCCCCNC(=O)OC(C)(C)C)nc(NCCO)nc21 | 20.1% | 60.6%
Nc1ncnc2c1nc(Cl)n2[C@@H]1O[C@H](CO)[C@@H](O)[C@@H]1O | 187% | 109%
CC1(C)CCC[C@@]2(C)[C@@H]1CC[C@@]1(C)OC(=O)C[C@H]21 | 81.6% | 136%
Cc1ccc([C@@H]2O[C@H](CO)[C@@H](O)[C@H](O)[C@@H]2O)cc1Cc1ccc(-c2ccc(F)cc2)s1 | 134% | 118%
CC[C@]1(O)C[C@@H]2CN(CCc3c([nH]c4ccccc34)[C@@](C(=O)OC)(c3cc4c(cc3OC)N(C=O)[C@@H]3C45CCN4CC=C[C@](CC)([C@H]45)[C@@H](OC(C)=O)[C@]3(O)C(=O)OC)C2)C1 (stereo not given in full) | 5.87% | 10.2%
C=C1C(=O)OC(CCCCCCCC)C1C(=O)O (stereo not given) | 50.6% | 76.2%
CS(=O)(=O)N(Cc1ccco1)CC(O)Cn1c2ccccc2c2ccccc21 (stereo not given) | 34.3% | 12.4%
O=C1NC(=O)C(=Cc2ccc(-c3ccc(F)cc3)o2)S1 | 75.2% | 93.7%
CN(C[C@@H]1COCCO1)S(=O)(=O)Nc1ccc2ccc3ncc(-c4cnn(C)c4)cc3c(=O)c2c1 | 13.4% | 47.9%
COc1ccc(Cc2ccc(NC(N)=O)cc2)cc1-c1cccc(Cl)c1 | 61.7% | 89.9%
CC=CC(=O)N(CC)c1ccccc1C | 92.3% | 104%
Nc1ncnc2c1ncn2[C@@H]1O[C@@H](CO)[C@H](O)[C@H]1O | 103% | 84.1%
CCOC(=O)O[C@]1(C(=O)OCCl)CC[C@@H]2[C@H]3CCC4=CC(=O)C=C[C@]4(C)[C@@H]3[C@@H](O)C[C@@]21C | 48.2% | 86.4%
COc1ccc2c(Oc3ccc(NC(=O)c4c(C)n(CC(C)(C)O)n(-c5ccccc5)c4=O)nc3)ccnc2c1 | 9.27% | 18.1%
CN[C@@H](C)C(=O)N[C@H]1CN(C(=O)CC(C)C)CC[C@H]2CC[C@@H](C(=O)NC(c3ccccc3)c3ccccc3)N2C1=O | 69.1% | 55%
CC=CC[C@@H](C)C(=O)[C@H]1C(=O)N[C@@H](C(C)C)C(=O)N(C)CC(=O)N(C)[C@@H](CC(C)C)C(=O)N[C@@H](C(C)C)C(=O)N(C)[C@@H](CC(C)C)C(=O)N[C@@H](C)C(=O)N[C@H](C)C(=O)N(C)[C@@H](CC(C)C)C(=O)N(C)[C@@H](CC(C)C)C(=O)N(C)[C@@H](C(C)C)C(=O)N1C | 90.9% | 93.4%
COc1cc(O)c2c(c1)C(=O)c1cc(C)cc(O)c1C2=O | 81.1% [at 9.64 µM] | 92.9% [at 9.64 µM]
O=C1c2ccccc2-[n+]2ccc3c([nH]c4ccccc43)c21 | 16.3% | 7.19%
Clc1cc(Cl)cc(CNc2ncncc2-c2ccc3c(c2)OCO3)c1 | 18.8% | 47.6%
COc1cc(NC(=O)c2ccc(-c3ccc(Cl)cc3)o2)cc(OC)c1 | 97.8% | 97.8%
C[C@H](NC(=O)C(=O)Nc1ccccc1C(C)(C)C)C(=O)N[C@@H](CC(=O)O)C(=O)COc1c(F)c(F)cc(F)c1F | 73.8% | 107%
O=C(Nc1ccccc1Br)N[C@@H]1CCN(c2ccc(C(F)(F)F)cn2)C1 | 73.6% | 96.2%
NC1CCC(Nc2nc(Nc3ccc(C(=O)N4CCCCC4)cc3)c3ncn(-c4cccc(F)c4)c3n2)CC1 (stereo not given) | 113% | 89.1%
O=c1cc(-c2ccccc2)oc2cc(O)c(O)c(O)c12 | 7.41% | 24.2%
